# Data taken from the OligoGym collection.
# Biological target: NKPD1
# Assay: pooled miR-30 sensor sort-seq; sequence = guide strand
# Conditions: shRNA
# Note: reference of the scale not given here.
row,Sequence,sensor-assay potency score (higher = more potent)
1,TCGCACATGAAACCCAGCTGGC,-0.962
2,AAAAGGAACTGCACGTTCCTGC,-0.361
3,TACTCGTAGAGGCAGTCGCGCT,-1.54
4,TTGAGCGCGCTGACGGCTCGGA,-0.211
5,TTACGAACAGGTGCTTGCCCAC,-0.968
6,AGGAACTGCAGCTTGGTGCGGC,-1.31
7,TAGATCTCCAGGAAGCACAGGA,0.323
8,TACAACAGGTCGTCGCGGCTCT,-0.332

# Biological target: NLGN1
# Assay: as above
# Conditions: shRNA
row,Sequence,sensor-assay potency score (higher = more potent)
1,TTGCTCGTTGAAAAAGTCCTTT,-0.525
2,TAAATTTCCAGTACCTTCCATA,-0.487
3,TTTATTTCACACAATGACCAGT,0.0352
4,TTGGTCAACAAGTTCTTTGTAA,0.00294
5,TATCTGAAACATTGCAACCAAC,-1.43
6,TTGTTGTAGAGGTATACTGAGA,-1.34
7,TTGTTGTTTGGGATCATCCTGC,0.229
8,TTGGTATGAATGAATTTCGTGT,-0.285
9,TAACATTATATCATAGTTGAGA,-0.468
10,TGAGGTACCAACTCCAACCAGA,0.0181
11,TAGCATTGGACTAATAGTCATT,-0.504

# Biological target: NLRP2
# Assay: as above
# Conditions: shRNA
row,Sequence,sensor-assay potency score (higher = more potent)
1,TTTCTGTAAACGCTTGTGCTTC,-0.408
2,TTCGTCTTCAATATATACCTGC,0.466
3,TATTTCTTTGAACTGAGCCATC,-1.26
4,TACAACTTATGTCGCATCGCAG,-0.571
5,TATACCTGCACCTATTGTCTTT,-0.461
6,TTTCTCAGTATCAATAATCAGT,-0.723
7,TTACAGTCTTGTGACCTCGAAG,-1.08
8,TTCAATATATACCTGCACCTAT,-0.184
9,TTCTGTTTTGAAGCGCTCCAGC,-0.763
10,TTTTTGAACACCACTCTCTGGA,0.671
11,TTTTTCTTCTATTTCTTCCAGC,-0.106
12,AAGTCATCTATTTTCAACCTGA,0.0295

# Biological target: NLRP3
# Assay: as above
# Conditions: shRNA
row,Sequence,sensor-assay potency score (higher = more potent)
1,TTCTCATAAAGGTCTCTCCTGT,-0.131
2,TTCTCTGTCTGACCCCTCGGGA,-1.19
3,TTGTCTAATTCCAACACCTGAA,-0.802
4,TCAAACAGCAACTCCATCTTAA,-0.477
5,TAGATCCACATGGTCTGCCTTC,-0.905
6,TTGGCTTTCACTTCAATCCATT,-0.825
7,TTGAAGTCGATCATTAGCGTGG,0.548
8,TGTGATGACAACAACACCCGAT,0.603
9,TTACAAATAGAGATTCTCGAAA,-0.224
